Sampled rows, rich in hits. Any-hit rate of the full collection: about 2.2%.
FMDV antiviral – foot and mouth disease virus antiviral activity | FMDV antiviral cell-based qHTS | Potency, µM (top dose mostly 57.9 µM), for the others: top-dose activity change, negative = inhibition, most hits filed as inhibitors | 410,000 compounds, 1.2% hits; calls by dose curve; tested in HEK293T cells; further: read-out not given here; nearly all actives have a fitted effect of over 45% in size
VACV mCherry inh – inhibitors of vaccinia virus infection (mCherry reporter signal); Potency, µM (doses to about 36.5 µM), for the others: at the top dose activity change, negative = inhibition, hits mostly inhibitors; Vaccinia virus mCherry reporter infection, fluorescence; 310,000 compounds, 0.63% hits; calls by dose curve; tested in A549 cells; further: nearly all actives have a fitted effect of over 35% in size
Giardia FBPA inh-1 – Giardia lamblia aldolase inhibition; Potency, µM (series often up to 59.6 µM), without a hit: at the top dose activity, negative = inhibition, hits mostly inhibitors; 290,000 compounds, 0.71% hits; A8B2U2; purified Giardia FBPA; further: nearly all actives have a fitted effect of over 55% in size
Target sequence (A8B2U2 whole entry, looked up): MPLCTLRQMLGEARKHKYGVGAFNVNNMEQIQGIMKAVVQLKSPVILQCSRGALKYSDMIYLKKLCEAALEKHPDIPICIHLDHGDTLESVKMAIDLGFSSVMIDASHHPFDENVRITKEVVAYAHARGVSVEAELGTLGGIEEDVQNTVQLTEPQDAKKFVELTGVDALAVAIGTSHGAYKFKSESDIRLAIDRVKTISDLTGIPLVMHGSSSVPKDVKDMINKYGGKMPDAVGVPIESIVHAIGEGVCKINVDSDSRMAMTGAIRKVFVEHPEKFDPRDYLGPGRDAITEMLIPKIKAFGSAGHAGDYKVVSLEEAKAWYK
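40 nM FBPA preincubated 10 min at RT with compound (up to 57.5 uM final), then substrate plus GAPDH/TPI/NAD/arsenate coupling and diaphorase/resazurin added. Fluorescence read after 20 min at RT, 525/598 nm.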
VACV Venus inh – inhibitors of vaccinia virus (Venus reporter). Vaccinia virus Venus reporter expression, fluorescence. Potency, µM (doses to about 36.5 µM), inactives show at the highest dose activity change, negative = inhibition, hits mostly inhibitors. 330,000 compounds, 0.46% hits; calls by dose curve; tested in A549 cells; further: nearly all actives have a fitted effect of over 30% in size
Giardia growth – Giardia lamblia growth inhibition; 1,500 compounds, 5% hits; Giardia lamblia trophozoite growth inhibition; AID 2785; shares compounds with Giardia FBPA inh-1; Potency, µM (top dose mostly 57.5 µM), for inactives: top-dose activity change, negative = inhibition, usual class: inhibitors;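 further: trophozoites exposed to compound for 48 h at 37 °C; nearly all actives have a fitted effect of over 70% in size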
Mammal cell tox – toxic to mammalian cells in Giardia aldolase counter-screen; 1,500 compounds, 4% hits; shares compounds with Giardia FBPA inh-1; Potency, µM (series often up to 57.5 µM), for the others: at the highest dose viability change, negative = toxicity, most hits filed as inhibitors; AID 2786; mammalian cell viability counter-screen, qHTS;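 further: Chinese hamster ovary cells used as mammalian cytotoxicity surrogate; viability measured as cellular ATP by luminescence; compound exposure lasted 48 h before reading; nearly all actives have a fitted effect of over 60% in size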
Giardia FBPA inh-2 – confirmation of Giardia fructose-bisphosphate aldolase inhibitors; purified Giardia aldolase enzyme activity, qHTS; Potency, µM (top dose mostly 57.5 µM), inactives show at the highest dose activity change, negative = inhibition, most hits filed as inhibitors; 1,500 compounds, 5% hits; shares compounds with Giardia FBPA inh-1; further: nearly all actives have a fitted effect of over 45% in size
Rabbit FBPA inh – selectivity test for Giardia aldolase inhibitors: rabbit aldolase; Potency, µM (series often up to 57.5 µM), for inactives: at the highest dose activity, negative = inhibition, actives largely listed as inhibitors; 1,500 compounds, 4% hits; Rabbit muscle FBPA enzyme inhibition, selectivity counter-screen; shares compounds with Giardia FBPA inh-1; further: nearly all actives have a fitted effect of over 60% in size
GAPDH coupling – GAPDH inhibition flagged for Giardia aldolase hits. shares compounds with Giardia FBPA inh-1. GAPDH coupling enzyme counterscreen, biochemical, qHTS. Potency, µM (doses to about 57.5 µM), for the others: top-dose activity change, negative = inhibition, usual class: inhibitors. 1,500 compounds, 6% hits. AID 2795; further: nearly all actives have a fitted effect of over 55% in size
* = called active by the depositor; i = inactive; ? = inconclusive; / = no result shown; [ ] = remark or other dose. Unless noted, the call rests on the fitted dose curve; in most records, active means well fitted curve in the direction sought with a large enough effect; inconclusive means small, poorly fitted or top-dose-only effect, or another doubt; inactive means no such curve, though single readings can be large; an effect the other way counts as inactive or inconclusive. On the % scale 0 is the no-effect control and ±100 the full control effect; potency means the concentration at half of the fitted maximal effect.

SMILES | FMDV antiviral | VACV mCherry inh | Giardia FBPA inh-1 | VACV Venus inh | Giardia growth | Mammal cell tox | Giardia FBPA inh-2 | Rabbit FBPA inh | GAPDH coupling
CC(C)NCC(O)c1ccc(O)c(O)c1 (configuration not stated) | -17% | -9% | 11µM* | 1% | 15% | 7% | ? | ? | -23%
Cc1cnc2ccc3ccccc3c2c1C | / | -12% | / | -18% | / | / | / | / | /
O=C(NCCCNCCCNC(=O)c1ccc(/C=N/O)nc1)c1ccc(/C=N/O)nc1 | -15% | / | 4µM* | / | -18%[38.3 µM] | 2% | -9% | -4% | -25%
Cc1cccc(C(=O)Nc2sc(C)c(-c3ccccc3)c2C#N)c1 | -24% | -5% | -4% | -20% | / | / | / | / | /
CC(Cc1ccc(O)cc1)NCC(O)c1ccc(O)c(O)c1 (configuration not stated) | 0% | -9% | / | -4% | / | / | / | / | /
COc1cc2c(NC3CCN(C)CC3)nc(N3CCCN(C)CC3)nc2cc1OCCCN(C)C | / | -24% | / | ? | / | / | / | / | /
Cc1nnc(N/N=C/c2ccc(-c3ccccc3F)o2)n1N | 28% | ? | 16µM* | 28µM* | ? | 0% | 16µM* | ? | ?
OC[C@@H]1O[C@H](O)[C@H](O)[C@@H](O)[C@@H]1O | / | / | 7% | / | / | / | / | / | /
CC(=O)NC(Cc1ccc(I)cc1)C(=O)NCC(N)C(=O)c1ccccc1 (configuration not stated) | / | -3% | / | -19% | / | / | / | / | /
Cc1cccc(N2C(=O)CC(Sc3ncn[nH]3)C2=O)c1 (configuration not stated) | -1% | -2% | 20µM* | -10% | 22% | -3% | 10% | 8% | 13%
Cn1c(NN=O)nc2ccccc21 | 2% | ? | 7.9µM* | ? | -22% | 16µM* | 0% | -2% | 2%
Cc1cccc(Cc2cnc(N3C(=N)SC(C)C3=O)s2)c1 (configuration not stated) | -15% | -15% | 13µM* | -10% | 13µM* | 8% | 7% | 1% | 4%
CCCN(CCC)CCCNC(=S)Nc1ccc2nc(N3CCN(C)CC3)cc(C)c2c1 | -3% | / | -10% | / | / | / | / | / | /
O=C(/C=C\c1ccco1)Nc1nc(-c2ccccc2)cs1 | 24% | -15% | -10% | -17% | / | / | / | / | /
COc1ccc(NC(=O)CC(NCc2ccccn2)C(=O)O)cc1 (configuration not stated) | -5% | i | 11µM* | -4% | 20% | 10% | 14% | -12% | -11%
Cc1[nH]c2ccccc2c1/C=N/Nc1nc2ccccc2[nH]1 | 0% | ? | 18µM* | -19%[7.34 µM] | -4%[10.4 µM] | -20% | -10% | -6% | -2%
O=C(CNCc1ccccc1)Nc1cccc(Cl)c1Cl | -6% | i | 16µM* | -18% | 17% | 0% | 2% | -3% | 9%
CCc1nnc(N/N=C/c2c(C)[nH]c3ccccc23)n1N | 12% | ? | 18µM* | ? | 17% | 0% | ? | ? | -24%
N#Cc1cccc(-c2ccc3ncnc(NCc4ccccc4)c3c2)c1 | ? | / | 1% | / | / | / | / | / | /
CCN(CC)S(=O)(=O)c1ccc(C)c(NC(=O)CN2CCN(Cc3ccccc3)CC2)c1 | -22% | / | 20µM* | / | -11%[10.4 µM] | -28% | 2% | -1% | 8%
CCCCN(C)S(=O)(=O)c1ccc(C(=O)Nc2nnc(-c3cccs3)o2)cc1 | / | / | -29% | / | / | / | / | / | /
C=CCc1cc(Cl)ccc1OCCN1CC(C)OC(C)C1 (configuration not stated) | ? | -8% | 18µM* | -4% | -19% | -7% | -6% | -2% | 0%
CC(=O)Nc1nc(C)nc(-c2ccccc2)c1C(C)=O | 14% | -9% | 16µM* | -16% | 23% | -7% | 3% | 9% | 10%

Bioassay records (PubChem)
